Assay outcomes as filed in PubChem.
Sampled rows, rich in hits. Any-hit rate of the full collection: about 18%.
TDP1 inh: qHTS Assay for Inhibitors of Tyrosyl-DNA Phosphodiesterase (TDP1); 350,000 compounds, 0.28% hits; recombinant TDP1, AlphaScreen DNA substrate cleavage; Potency, µM (titrated, usually from 130 µM), without a hit: top-dose activity change, negative = inhibition, hits mostly inhibitors; AID 485290, 2010; also: potency is read from the fitted curve at half-maximal effect; % is scaled to controls: 0 for no effect and ±100 for the full control effect; nearly all actives have a fitted effect of over 40% in size
Target sequence (Q9NUW8 whole entry, looked up): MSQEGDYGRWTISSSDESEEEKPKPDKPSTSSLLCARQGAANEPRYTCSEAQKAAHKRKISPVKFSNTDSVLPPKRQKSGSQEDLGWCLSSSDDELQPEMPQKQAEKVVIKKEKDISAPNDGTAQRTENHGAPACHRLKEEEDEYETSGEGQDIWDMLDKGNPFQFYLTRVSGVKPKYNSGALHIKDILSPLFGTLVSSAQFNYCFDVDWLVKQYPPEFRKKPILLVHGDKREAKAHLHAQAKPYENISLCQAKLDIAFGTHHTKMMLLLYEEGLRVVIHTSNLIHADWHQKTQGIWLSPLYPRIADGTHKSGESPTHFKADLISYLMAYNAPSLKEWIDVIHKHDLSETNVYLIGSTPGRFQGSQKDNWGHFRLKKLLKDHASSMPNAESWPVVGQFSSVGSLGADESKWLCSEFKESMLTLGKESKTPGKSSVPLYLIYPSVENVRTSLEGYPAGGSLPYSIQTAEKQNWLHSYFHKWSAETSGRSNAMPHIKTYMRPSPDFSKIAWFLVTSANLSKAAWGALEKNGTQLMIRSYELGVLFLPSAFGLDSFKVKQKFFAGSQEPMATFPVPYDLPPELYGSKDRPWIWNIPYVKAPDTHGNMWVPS
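Enzyme-compound mixtures sat 15 min at room temperature, followed by a 5 min reaction with 15 nM final substrate and 10 min with AlphaScreen beads. Recombinant human Tdp1 was used at 1 nM final.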
TGFb inhibitor: qHTS for Inhibitors of TGF-b; HepG2 CAGA-GFP TGF-b/SMAD3 reporter, GFP fluorescence, 18 h; TGF-beta stimulated, 500 pg/mL final; Potency, µM (highest dose often 46.1 µM), for inactives: at the top dose activity, negative = inhibition, hits mostly inhibitors; 410,000 compounds, 1.2% hits; also: potency is read from the fitted curve at half-maximal effect; % is scaled to controls: 0 for no effect and ±100 for the full control effect; nearly all actives have a fitted effect of over 65% in size
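TGF-beta reporter screen: HEPG2 CAGA-GFP, 1% FBS, 500 pg/mL TGF-beta final, 18 h; per-cell GFP summed per well; curves fitted and categorized by class.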
HepG2 tox: qHTS for Inhibitors of TGF-b: Cytotox Counterscreen; HepG2 CAGA-GFP viability, ATP luminescence, 18 h; Potency, µM (top dose mostly 46.1 µM), for inactives: at the top dose activity change, negative = cytotoxicity, hits mostly cytotoxic; 410,000 compounds, 0.76% hits; AID 588856, 2011; also: potency is read from the fitted curve at half-maximal effect
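HepG2 CAGA-GFP cells (1000/well, DMEM with 1% FBS) received compound, then TGF-beta at 500 pg/mL final, and were incubated 18 hours at 37 degrees C. Viability was read by CellTiter-Glo luminescence. Media-only wells were set as complete cell-killing and DMSO as no toxicity.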
TDP1 cell CPT: qHTS for Inhibitors of human tyrosyl-DNA phosphodiesterase 1 (TDP1): qHTS in cells in presence of CPT; 420,000 compounds, 12% hits; chicken DT40 Tdp1-/-;hTDP1 cells + 20 nM CPT, ATP luminescence, 48 h; Potency, µM (series often up to 46.2 µM), for inactives: top-dose activity change, negative = growth inhibition, most hits filed as inhibitors; AID 686979, 2013; also: potency is read from the fitted curve at half-maximal effect; % is scaled to controls: 0 for no effect and ±100 for the full control effect; nearly all actives have a fitted effect of over 55% in size
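Chicken DT40 Tdp1-/- cells stably complemented with human TDP1 were seeded at 400 cells/well in medium containing 20 nM camptothecin, exposed to pin-transferred compounds, and grown at 37 °C for at least 48 hr. Viability was read as ATP luminescence.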
IL1B secr inh: qHTS for Inhibitors of Inflammasome Signaling: IL-1-beta AlphaLISA Primary Screen | THP-1 LPS/ATP IL-1B secretion, AlphaLISA, 16 h; active compounds read low | activity change, % at 57.5 µM | 360,000 compounds, 4.7% hits; in the data active = activity change below about -50%; inconclusive = mostly about -30% to -49%; also: % is scaled to controls: 0 for no effect and ±100 for the full control effect
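Secreted IL-1B measured by AlphaLISA bead assay after 16 h compound exposure of THP-1 cells; compounds (final up to 57.5 uM) added 1 h before LPS (250 ng/mL) and ATP (1.25 mM) stimulation; lower signal means less secretion.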
DT40 TDP1 no CPT: qHTS for Inhibitors of human tyrosyl-DNA phosphodiesterase 1 (TDP1): qHTS in cells in absence of CPT. DT40 Tdp1-/- hTDP1 cells, no CPT, ATP luminescence, 48 h. Potency, µM (top dose mostly 46.2 µM), without a hit: at the highest dose activity change, negative = growth inhibition, actives largely listed as inhibitors. 420,000 compounds, 15% hits. AID 686978, 2013; also: potency is read from the fitted curve at half-maximal effect; % is scaled to controls: 0 for no effect and ±100 for the full control effect; nearly all actives have a fitted effect of over 55% in size
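A cellular qHTS used chicken DT40 cells lacking endogenous Tdp1 but carrying stably transfected human TDP1. Compounds were applied without camptothecin, and cell growth kinetics were judged by ATP-dependent luminescence after ≥48 hr.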
The depositor's hits bear a star; ? = inconclusive; . = no result given; [ ] = remark or other dose. Unless noted, calls follow the shape of the dose curve; as a rule, active = well fitted curve in the direction sought with a large enough effect; inconclusive = small, poorly fitted or top-dose-only effect, or another doubt; inactive = no such curve, though single readings can be large; an effect the other way counts as inactive or inconclusive.

SMILES | TDP1 inh | TGFb inhibitor | HepG2 tox | TDP1 cell CPT | IL1B secr inh | DT40 TDP1 no CPT
Cc1cc(C)nc(NC2=NC3CCCCC3N2)n1 (stereo not given) | 0% | 7% | 0% | 21µM* | 24 | ?
NS(=O)(=O)c1ccc(Sc2ccccn2)c([N+](=O)[O-])c1 | 4% | 0% | 1% | -4% | . | ?
CCOc1ccc2c(c1)C(NC(C)=O)C(=O)N2CCN1CCOCC1 (stereo not given) | . | -15% | -3% | ? | 8 | 15µM*
CC(C)C[C@H](NC(=O)[C@H](CC(C)C)NC(=O)[C@@H](Cc1c[nH]c2ccccc12)NC(=O)[C@H](Cc1ccccc1)NC(=O)[C@@H](Cc1c[nH]c2ccccc12)NC(=O)[C@H](CCC(N)=O)NC(=O)[C@H](CCC(N)=O)NC(=O)[C@@H]1CCCN1C(=O)[C@H](CCCCN)NC(=O)[C@@H]1CCCN1C(=O)[C@@H](CCCNC(=N)N)NC(=O)[C@@H]1CCCN1C(=O)CNC(=O)[C@H](CC(C)C)NC(=O)[C@H](CC(C)C)NC(=O)[C@H](Cc1ccc(O)cc1)NC(=O)CNC(=O)[C@H](C)NC(=O)[C@H](CO)NC(=O)[C@H](CC(N)=O)NC(=O)[C@H](CC(C)C)NC(=O)[C@@H](NC(=O)[C@H](Cc1c[nH]c2ccccc12)NC(=O)CN)[C@@H](C)O)C(N)=O | 11% | . | . | . | . | .
CCOc1ccc(CCNC(=O)c2ccc(-c3nc(CSc4ccccc4)c(C)o3)cc2)cc1 | 8% | 1% | -6% | -12% | . | -27%
Cc1ccc(NC(=O)c2cnn(-c3ccccc3)c2C)c(C)c1 | . | 4% | -42% | ? | -67* | ?
Cc1ccc(Nc2nc3nonc3[nH]c2=O)cc1Cl | 5% | ? | -28% | 16µM* | -17 | 26µM*
CC(C)C[C@H](NC(=O)c1[nH]cnc1C(=O)N[C@@H](C)C(=O)OC(C)(C)C)C(=O)OC(C)(C)C | 5% | ? | 11µM* | 18µM* | -61* | 12µM*
CCOC(=O)c1ccc(N2C(=O)C3C(C2=O)C(C(=O)c2ccc(Cl)cc2)N2CCCC32)cc1 (stereo not given) | 12% | -16% | -4% | 15µM* | -66* | 21µM*
CCCCc1ccc(NC(=O)CSc2nc3ccccc3nc2N2CCCCC2)cc1 | 2% | 0% | 1% | -7% | . | ?
Cc1ccc2c(c1)[C@H]1[C@H](CO2)[C@H](c2ccccc2)[C@]2(C)C(=O)Nc3ccc(Br)cc3C(=O)N12 | 1% | 1% | -8% | ? | ? | 16µM*
COc1ccc(NC(=O)C2Cc3c(-c4cccc(NC(C)=O)c4)ccnc3O2)cc1 (stereo not given) | . | 3% | 1% | 3.7µM* | 43 | 3.3µM*
CCCCCC(=O)N(O)C1CC(=O)N(c2ccccc2)C1=O (stereo not given) | 10% | -9% | -65% | 3.3µM* | -26 | 4.6µM*
Cc1c(C(=O)N(C)c2cccc(C(F)(F)F)c2)sc2nc3n(c(=O)c12)CCCCC3 | 5% | -34% | -4% | ? | . | 15µM*
COCCN1C(=O)CCC1(C)c1nnnn1-c1c(C)cccc1C (stereo not given) | . | . | . | -6% | 19 | -17%
O=C1C[C@H](c2ccc(-c3ccccc3)cc2)N1S(=O)(=O)c1ccccc1[N+](=O)[O-] | 9% | -24% | -9% | . | . | .
O=C(C[n+]1csc2ccccc21)c1ccccc1 | . | -23% | -56% | ? | . | ?
c1ccc(C2[C@H]3CN(Cc4cccnc4)[C@H](c4ccccc4)C34CC2(c2ccccc2)C4)cc1 (stereo not given in full) | 15% | ? | -18% | ? | 25 | 15µM*
CC(C)N1C(=O)C(=O)N(CC(=O)N2c3ccccc3NC(=O)CC2C)C1=O (stereo not given) | -5% | -5% | -20% | 0% | -1 | 5%
COc1cc2ncnc(NCc3ccccc3F)c2cc1OC | . | 6% | 1% | ? | -21 | ?
COC(=O)CSc1nnc(CNC(=O)c2ccco2)n1-c1ccc(F)cc1 | 3% | -4% | 1% | -3% | 14 | -5%
N#C/C(=N\Nc1ccc([N+](=O)[O-])cc1)C(N)=S | 12% | ? | -43% | ? | -66* | 23µM*
COc1cc(CNC(=O)c2cc(-c3ccc(F)cc3C)n[nH]2)cc(OC)c1 | . | 21% | 0% | ? | -16 | ?
CCCNC(=O)Cn1ncc2c3ccccc3n(CCC)c2c1=O | 4% | -15% | 6% | ? | . | 15µM*
CC1(C)S[C@@H]2[C@H](NC(=O)C(C(=O)O)c3ccsc3)C(=O)N2[C@H]1C(=O)O (stereo not given in full) | . | . | . | 4% | . | -11%
SMILES | TDP1 inh | TGFb inhibitor | HepG2 tox | TDP1 cell CPT | IL1B secr inh | DT40 TDP1 no CPT
COc1cc(C(=O)C(=O)N2CCN(c3ccccc3)CC2)cc(OC)c1OC | . | . | . | 3.7µM* | 40 | 3.7µM*
CN(C)c1ccc(CNC(=O)CCC(=O)N2Cc3ccccc3Oc3ncccc32)cc1 | -2% | 19% | 3% | ? | . | ?
C=Cc1ccc(C(=O)N2CCc3c(cnc(C)c3CNC(=O)c3ccc4c(c3)OCO4)C2)cc1 | . | . | . | -1%[9.04 µM] | . | -19%
CCC(=O)N1CCc2cc(S(=O)(=O)NCCC(=O)NC(C)c3ccccc3)ccc21 (stereo not given) | 0% | -13% | 4% | ? | . | -17%
Cc1ccc(-n2nc(CO)c(C(=O)NCc3cccnc3)n2)cc1 | -2% | 0% | -17% | ? | . | -15%
Cc1cccc(NC(=O)CSc2nc(-c3ccccc3)cn2-c2ccccc2)c1C | 6% | ? | -13% | ? | . | 23µM*
Cc1nc2nc[nH]n2c(=O)c1NS(=O)(=O)c1ccc(Br)cc1 | -4%[12.3 µM] | 0% | -1% | 6% | . | -10%
COc1ccc(N=c2oc3cc(O)ccc3cc2C(=O)NCC2CCCO2)cc1 (stereo not given) | -3% | -15% | 9% | ? | -24 | ?
CC1=CC(C)(C)N2C(=O)C3(C(C#N)=C(N)OC4=C3C(=O)CC(C)(C)C4)c3cccc1c32 (stereo not given) | 2% | . | . | . | . | .
COCCN1C(=O)c2ccccc2C(C(=O)NCCCN2CCCC2)C1c1c[nH]c2ccccc12 (stereo not given) | 5%[56.1 µM] | -21% | 1% | ? | 3 | 26µM*
CCc1nc(N2CCN(Cc3ccc4c(c3)OCO4)CC2)c2oc3ccccc3c2n1 | 8% | ? | -20% | 26µM* | -28 | 26µM*
O=C(NCC(c1ccco1)N1CCc2ccccc21)c1ccccc1 (stereo not given) | 4%[0.505 µM] | ? | 5% | ? | -17 | ?
